In all, about 410,000 compounds went through this assay and about 18,000 (4.4%) were called active. Roughly 7% stayed inconclusive and do not appear here. The entries come from a sample that favours actives as a whole. A number with no mark means an inactive call. No stated cut-off is given here; in the data, active means activity change below about -60%; inconclusive means no clear call, values can overlap the other calls; inactive means above about -39%.
On the % scale 0 is the no-effect control and ±100 the full control effect.

This experiment can be described thus: qHTS Assay for inhibitors of the human cytomegalovirus (HCMV). The conditions noted are these: HFF cells, HCMV-luciferase reporter, 72 h; at 57.5 µM; stronger effect = lower value. In short, it runs like this:
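Steps: HFFs plated, 16 h 37C; compounds added; HCMV-luciferase added to MOI 1 PFU/cell; 72 h 37C; OneGlo reagent, 5 min room temperature; luminescence read, normalized to controls.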
In the case of `CCn1c(-c2cc(OC)ccc2OC)csc1=Nc1c(C)n(C)n(-c2ccccc2)c1=O`, the activity change, negative = inhibition was -25.8%.

With `O=C(COc1ncnc2ccccc12)NC(=O)NCc1ccccc1`, the activity change, negative = inhibition is -32.5%.

Consider `O=C(c1cccnc1)N1CCN(S(=O)(=O)c2cccs2)CC1`, for which the activity change, negative = inhibition is 7.09%.

With `COc1ccc(NC(=O)C2(C)Cc3c(-c4cccc(NC(C)=O)c4)ccnc3O2)cc1` (stereo not given), the activity change, negative = inhibition is -77.2% (active).

`COc1cccc(CNC(=O)Cn2ncn3c(cc4ccccc43)c2=O)c1`: the activity change, negative = inhibition was 44.2%.

As to `CCCCNC(=O)c1nc(C2CCN(S(=O)(=O)c3ccc(F)c(F)c3)CC2)oc1-c1cccc(C(F)(F)F)c1`, the activity change, negative = inhibition is 6.36%.

`COc1ccccc1OCc1ccc(C(=O)NC(C)c2ccccc2)o1` (stereo not given): the activity change, negative = inhibition was 26.2%.

As to `COc1ccc(C(C)=O)cc1COc1ccc(Cl)c(C)c1`, the activity change, negative = inhibition is -1.3%.

With `COc1ccc(Cn2c(-c3ccc(Cl)cc3)c[n+]3ccccc23)cc1`, the activity change, negative = inhibition is -95.3% (active).

Consider `COc1ccc(-c2cc(=O)oc3cc(OC(C)C(=O)Nc4ccc(CN5CCOCC5)cc4)ccc23)cc1` (stereo not given), for which the activity change, negative = inhibition was -70.7% (active).

For `COc1ccc(C(=O)N2CCC(c3nc4ccccc4o3)CC2)cc1`, the activity change, negative = inhibition was 43.5%.

`CCn1ccnc1CN(C)C(=O)c1cc(COc2ccc(Cl)cc2OC)on1`: the activity change, negative = inhibition was 1.37%.

As for `Cc1cccc(NC(=O)C2CCN(S(=O)(=O)c3c(C)noc3/C=C/c3ccco3)CC2)c1`, the activity change, negative = inhibition is -40%.

With `COc1ccc(CNS(=O)(=O)c2cc(Br)ccc2Br)cc1`, the activity change, negative = inhibition was -5.85%.

`Cc1nn(C(C)C(=O)N2CCOCC2)c(=O)c2nn(-c3ccccc3)c(C)c12` (stereo not given): the activity change, negative = inhibition is -17.5%.

For `Cc1ccc(S(=O)(=O)CC(=O)Nc2c(C)n(C)n(-c3ccccc3)c2=O)cc1`, the activity change, negative = inhibition was 10.8%.

Consider `Cc1ccc(NC(=O)COC(=O)C2CC2)cc1S(=O)(=O)N1CCOCC1`, for which the activity change, negative = inhibition is -3.87%.

In the case of `NS(=O)(=O)c1ccc(CCNc2nc(C(F)(F)F)nc3ccccc23)cc1`, the activity change, negative = inhibition was -68.6% (active).

With `CSc1ccc(CCNC(=O)c2cc(C)nc3c2c(C)nn3-c2cccc(F)c2)cc1`, the activity change, negative = inhibition is 30.7%.

With `COc1cc(/C=N/O)cc(Br)c1OS(=O)(=O)c1ccc(C)cc1`, the activity change, negative = inhibition is -76.2% (active).

For `Cc1ccc(C)c(N2CCN(S(=O)(=O)c3c(C)[nH]c(C)c3C(=O)N3CCCC3)CC2)c1`, the activity change, negative = inhibition was -31.6%.

Consider `CNS(=O)(=O)c1ccc(N2CCCC2=O)c([N+](=O)[O-])c1`, for which the activity change, negative = inhibition is -21%.

In the case of `CCC(C(=O)Nc1cc(OC)ccc1OC)n1c(=O)c(C(F)(F)F)nc2ccccc21` (stereo not given), the activity change, negative = inhibition was -4.66%.

On to `COCC(C)n1c(SCc2ccc(C(=O)OC)o2)nc2ccccc2c1=O` (stereo not given), for which the activity change, negative = inhibition is -23%.

`NC(=O)C1CCN(C(=O)c2ccc(F)c(S(=O)(=O)N3CCOCC3)c2)CC1`: the activity change, negative = inhibition was -6.8%.

For the molecule `COc1ccc(-c2nn3c(=O)cc(CN4CCN(C(=O)c5ccc(OC)c(OC)c5)CC4)nc3s2)cc1`, the activity change, negative = inhibition was -5.09%.

Take `Cc1cccc(C(=O)Nc2ccc(S(=O)(=O)N3CCCCC3c3cccnc3)cc2)c1` (stereo not given): the activity change, negative = inhibition is -34.9%.

Take `Oc1ccc(Br)cc1/C=N/Nc1ccccn1`: the activity change, negative = inhibition is -97% (active).

On to `CCC(C)c1ccc2oc(-c3ccc(NC(=O)c4cc5ccccc5o4)cc3)nc2c1` (stereo not given), for which the activity change, negative = inhibition is -17.9%.

For the molecule `C/C(=N/NC(=O)c1ccn(C)n1)c1ccncc1`, the activity change, negative = inhibition is 22.2%.

As for `N#Cc1ccccc1NC(=O)COc1c(Br)cc(Br)c2cccnc12`, the activity change, negative = inhibition was 85.2%.

For the molecule `COc1ccccc1/C=N\Nc1cc(C)nc(-n2nc(C)cc2C)n1`, the activity change, negative = inhibition is -94.4% (active).

On to `COc1cccc(NC(=O)COc2cccnc2[N+](=O)[O-])c1`, for which the activity change, negative = inhibition is 9.93%.

As for `O=C(NNC(=O)c1cccc(S(=O)(=O)Nc2ccc(Cl)cc2)c1)c1ccc(=O)[nH]c1`, the activity change, negative = inhibition was 24%.

Take `Cc1cc(C)c(S(=O)(=O)NN=C2c3ccccc3[C@H]3Cc4csc[n+]4[C@@H]23)c(C)c1`: the activity change, negative = inhibition was -27.2%.

For the molecule `Cc1ccc2nsnc2c1S(=O)(=O)N1CCCC1C(=O)O` (stereo not given), the activity change, negative = inhibition was -8.96%.

Take `O=C(Cc1ccccc1)N1CCN(C2CCCCCC2)CC1`: the activity change, negative = inhibition is 31.1%.

With `Cc1ccc(NC(=O)CSc2nnc3[nH]c(=O)cc(C)n23)cc1Cl`, the activity change, negative = inhibition was -38.5%.

`COc1ccc(CNC(=O)c2cc3c(s2)-c2ccccc2OC3)cc1`: the activity change, negative = inhibition is -13.2%.

With `CCN(C(=O)c1cc([N+](=O)[O-])ccc1NCc1cccnc1)c1ccccc1`, the activity change, negative = inhibition is -61.2% (active).

Regarding `O=S(=O)(c1ccc(F)cc1)N1CCN=C1SCc1cccc(F)c1`, the activity change, negative = inhibition is -18.5%.

Consider `Cc1ccc(Nc2nc(Cl)c(C=O)s2)cc1`, for which the activity change, negative = inhibition was -12.1%.

On to `Cc1ccc(CCC(=O)Nc2ncc(Cc3cc(Cl)ccc3Cl)s2)o1`, for which the activity change, negative = inhibition was -89.7% (active).

Take `Cn1nc(-c2ccccc2)c(-c2ccccc2)c(C(=O)Nc2ccc(S(N)(=O)=O)cc2)c1=O`: the activity change, negative = inhibition is 6.63%.

In the case of `O=C(c1cccc(F)c1)N1CCN(c2ccc([N+](=O)[O-])c(N3CCCCC3)c2)CC1`, the activity change, negative = inhibition was -60.2% (active).

The values above are taken from PubChem BioAssay AID1259415 (National Center for Advancing Translational Sciences (NCATS), 2018).
